Consider six compounds from PubChem BioAssay (NCI).

Experiment in all cases: NCI-60 one-dose screen, 48 h (100 = growth as untreated, 0 = no growth, -100 = all killed)
What all share (settings): 10 µM

In experiment [1] the test system is NCI-H23 lung.
The test system of experiment [2] is NCI-H226 lung.
The test system of experiment [3] is NCI-H322M lung.
Experiment [4] concerns HOP-62 NSCLC.
Experiment [5] deals with NCI-H460 lung.
The test system of experiment [6] is HOP-92 NSCLC.
The test system of experiment [7] is NCI-H522 lung.
Experiment [8] has as its system A549/ATCC NSCLC.
Experiment [9] concerns 786-0 renal.
The subject of experiment [10] is COLO 205 colon.
The test system of experiment [11] is DU-145 prostate.
Experiment [12] relates to K-562 leukemia.
Experiment [13] deals with MALME-3M melanoma.
Experiment [14] relates to MDA-MB-231 breast.
Experiment [15] concerns RXF 393 renal.
Experiment [16] concerns SF-268 CNS.
Experiment [17] deals with SF-295 CNS.
The test system of experiment [18] is SF-539 CNS.
Experiment [19] deals with UACC-257 melanoma.
The test system of experiment [20] is M14 melanoma.

This is part of a sample that, as a whole, favours compounds with a hit. Of some 83,000 tested, about 20% had one in any assay.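 Results are percent growth after 48 hours of single-concentration exposure. 100 means growth as in untreated cells, lower positive values show inhibition; negative values down to -100 show cell death.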 Unmarked numbers belong to inactive results. Activity calls are given as the source filed them. The calls were made as follows: active = growth percent below 10; inactive = the rest.

`CC(C)=C1CCC(C)C/C1=N\N=C(N)N` (stereo not given): the growth in [1] was 105%; in [2] it was 97.9%; in experiment [3], 97.1%; in experiment [4], 101%; in experiment [5], 102%; in experiment [6], 85.8%. Moreover, the growth is 90.8% in experiment [7]; 91.8% in experiment [8]; 93.3% in experiment [9]; 108% in experiment [10]; 105% in experiment [11]; 97.9% in [12]. Moreover, the growth in experiment [13] is 100%; in [14] it was 113%; in [15] it was 107%; in [16] it was 99.2%; in experiment [17], 98.4%; in [18], 104%. Further, the growth in experiment [19] was 93.5%; in experiment [20], 102%.
Take `Nc1ccc(C2=CC(c3ccc(Cl)cc3)N3C=CSC3=N2)cc1` (stereo not given): the growth was -46.6% (active) in [1]; -71.4% (active) in experiment [2]; -57.2% (active) in experiment [3]; -63.8% (active) in [4]; -6.81% (active) in experiment [5]; -22.7% (active) in experiment [6]. The growth is -65.9% (active) in experiment [7]; -39.3% (active) in experiment [8]; -90.9% (active) in experiment [9]; -85.1% (active) in experiment [10]; -44.6% (active) in experiment [11]; 3.22% (active) in [12]. Besides, the growth in [13] was -82.8% (active); in experiment [14], -14.4% (active); in [15] it was -93.1% (active); in experiment [16] it was -41.9% (active); in [17], -0.33% (active); in [18] it was -55.8% (active). Moreover, the values for the growth in experiment [19] and in experiment [20] were -78.1% (active) and -71.1% (active), respectively.
For `CCOC(=O)c1ccc(N(C=O)CCC(=O)CCl)cc1`, the growth is 19.5% in experiment [1]; 36.2% in experiment [2]; 75.6% in experiment [3]; 29.8% in [4]; 4.12% (active) in experiment [5]; -7.96% (active) in experiment [6]. Also, the growth in experiment [7] is -71.9% (active); in experiment [8], 12.3%; in experiment [9], 2.2% (active); in [10], -9.81% (active); in [11] it was -25.8% (active); in [12], 4.03% (active). The growth in experiment [13] was 45.1%; in [14] it was -16.5% (active); in experiment [15] it was -37.7% (active); in experiment [16], 6.04% (active); in [17], -16.1% (active); in [18], -31.2% (active). For the same compound, the growth is 39% in [19] and -5.18% (active) in [20].
On to `COc1ccc(OC)c([N+](=O)[O-])c1C=O`, for which the growth in [1] is 107%; in experiment [2], 92%; in [3] it was 101%; in experiment [4], 78.2%; in experiment [5], 108%; in [6], 91.1%. Moreover, the growth in experiment [7] is 76.9%; in [8], 101%; in experiment [9] it was 110%; in experiment [10], 124%; in experiment [11], 116%; in experiment [12], 42.4%. Further, the growth was 108% in experiment [13]; 107% in [14]; 80.6% in experiment [15]; 109% in experiment [16]; 93.7% in [17]; 105% in [18]. The growth in [19] was 84.1%; in experiment [20] it was 108%.
For the compound `C#CCNCCN1C(=O)c2ccc3c4c(ccc(c24)C1=O)C(=O)N(CCNCC#C)C3=O`, the growth in [1] was 23.8%; in [2], 20.9%; in experiment [3], 28.7%; in experiment [4] it was 48.4%; in experiment [5] it was 12.8%; in [6], 91.2%. The growth in [7] was 26.3%; in experiment [8] it was 29.2%; in experiment [9], 43.1%; in experiment [10], -77.3% (active); in experiment [11], 54.7%; in experiment [12] it was 25%. In addition, the growth is -12.9% (active) in experiment [13]; 58% in [14]; 52.1% in [15]; 47.9% in experiment [16]; 27% in [17]; 47.7% in experiment [18]. Besides, the values for the growth in [19] and in [20] were 14.4% and 32.6%, respectively.
Turning to `CCCCCCCCCCCCCCCCCBr`, the growth was 106% in experiment [1]; 94.9% in experiment [2]; 94.6% in experiment [3]; 104% in [4]; 106% in [5]; 98.8% in experiment [6]. Further, the growth in experiment [7] was 98.4%; in [8], 108%; in experiment [9], 104%; in experiment [10], 106%; in experiment [11] it was 113%; in experiment [12] it was 97.4%. The growth in [13] was 108%; in experiment [14], 112%; in [15], 109%; in experiment [16], 109%; in [17] it was 97%; in experiment [18] it was 99.5%. The growth in [19] was 102%; in experiment [20], 109%.
